Test results from PubChem BioAssay (Tox21).
Unmarked numbers belong to inactive results. Where a call stands in place of a potency, no number is given. Calls of active or inactive are those of the source. The call rests on the fitted dose curve; in most records, active means well fitted curve in the direction sought with a large enough effect in the repeat runs; inconclusive means weak or mixed curves; inactive means flat fitted curve, though single readings scatter.

Assay: qHTS assay to test for compound auto fluorescence at 535 nm (green) in HEK293 cells (AID 720680)
Conditions: green autofluorescence 485/535 nm; series mostly up to 91.3 µM; fluorescence, % of fluorescein: at the top concentration
From the text: U.S. Tox21 Program National Center for Advancing Translational Sciences [NCATS] NIH Chemical Genomics Center [NCGC] U.S. Environmental Protection Agency [EPA] National Institutes of Environmental Health Sciences [NIEHS] National Toxicology Program [NTP] U.S. Food and Drug Administration [FDA] Tox21 Assay Overview: Compound auto fluorescence often interferes with screening of the compound library against various biological targets and signaling pathways. Some of these compounds may have fluorophoric properties. Such properties may interfere with the assay outputs resulting in false positives and/or negatives. To decrease such complications and ensure the compound activities are relevant in terms of biological response, the Tox21 10K compound library was screened for auto fluorescence. From the fluorophores used as reporter signals in our screening assays, the auto fluorescence equivalencies of compounds against three fluorophores have been evaluated: Triamterene, Fluorescein and Rose Bengal sodium for blue, green and red fluorescence, respectively. The fluorescence intensities were measured using Excitation/Emission wavelengths at 405/460nm, 485/535nm and 540/590nm for blue, green and red labels, respectively. This assay includes the green fluorescence data.
Tox21 Assay Protocol Summary: 2,000 HEK293 cells in 5 uL of culture medium containing 10% dialyzed FBS per well were dispensed into black wall/clear bottom 1536-well plates using a Multidrop Combi Dispenser (Thermo Scientific). The assay plates were incubated for 4-5 hr at 37C to allow cell attachment to the well bottom, followed by the transfer of 23 nL compound or DMSO vehicle by a pintool work station (Kalypsys, San Diego, CA). After the assay plates were incubated overnight at 37C and 5% CO2, fluorescence intensities in the assay plates were measured by an Envision (PerkinElmer, Shelton, CT) plate reader using three labels for measuring blue, green and red fluorescence at […] 460, 535 and 590nm respectively.

Compound	Potency	fluorescence, % of fluorescein
Nc1nc2ccccc2[nH]1	inactive	–
COC(c1ccccc1)(c1ccccc1)[C@H](Oc1nc(C)cc(C)n1)C(=O)O	–	-0.0083% [at 46 µM]
O=C(O)CCc1ccccc1	–	0.0437%
Oc1c(Cl)cc(Cl)c(Cl)c1Cc1c(O)c(Cl)cc(Cl)c1Cl	inactive	–
c1cc(C(c2ccc(OCC3CO3)cc2)C(c2ccc(OCC3CO3)cc2)c2ccc(OCC3CO3)cc2)ccc1OCC1CO1 (stereo not given)	inactive	–
Clc1ccc2c(c1)C(N1CCNCC1)=Nc1ccccc1O2	inactive	–
NCCO	inactive	–
O=S(=O)(O)c1ccc2nc(-c3ccccc3)[nH]c2c1	inactive	–
CCN(CC)C(=S)SSC(=S)N(CC)CC	inactive	–
C/C=C/c1ccc(OCC)c(O)c1	–	-0.0319%
C=CS(=O)(=O)O	inactive	–
O=C1CC2(CCCC2)CC(=O)N1CCCCN1CCN(c2ncccn2)CC1	inactive	–
CCCCC(CC)COC(=O)CC(C(=O)OCC(CC)CCCC)S(=O)(=O)O (stereo not given)	inactive	–
CC(C)(O)CCC(C)(C)O	–	-0.158% [at 95.7 µM]
CC(C)(C)c1cc(C(C)(C)C)c(O)c(C(C)(C)C)c1	inactive	–
O=C(OCc1ccccc1)c1ccc(O)cc1	inactive	–
CC[C@@H](N)CO	–	0.0165% [at 95.7 µM]
CC(C)(C)c1ccc(O)c(C(C)(C)C)c1	inactive	–
C=C(C)C(=O)O	inactive	–
CC[C@H]1CN2CCc3cc(OC)c(OC)cc3[C@@H]2C[C@@H]1C[C@H]1NCCc2cc(OC)c(OC)cc21	inactive	–

Compound	Potency	fluorescence, % of fluorescein
CCCCCC(=O)O[C@]1(C(C)=O)CC[C@H]2[C@@H]3CCC4=CC(=O)CC[C@]4(C)[C@H]3CC[C@@]21C	inactive	–
Cc1cc(C(C)(C)C)c(O)c(C(C)(C)C)c1	inactive	–
O	inactive	–
COc1ccc(CCN(C)CCCC(C#N)(c2ccc(OC)c(OC)c2)C(C)C)cc1OC (stereo not given)	inactive	–
NCCCCCC(=O)O	–	-0.0215% [at 18.6 µM]
CC1COc2c(N3CCN(C)CC3)c(F)cc3c(=O)c(C(=O)O)cn1c23 (stereo not given)	–	-0.0632% [at 46 µM]
COc1ccc(COC(C)=O)cc1	inactive	–
OCCOCCN1CCN(C(c2ccccc2)c2ccc(Cl)cc2)CC1 (stereo not given)	inactive	–
c1ccc2n[nH]nc2c1	inactive	–
Cc1occc(=O)c1OC(=O)C(C)C	–	-0.167%
Cc1cccc2n[nH]nc12	inactive	–
CC(C)CCOC(=O)c1ccc(N(C)C)cc1	–	-0.0025% [at 46 µM]
NC(N)=NC(=O)Cc1c(Cl)cccc1Cl	–	0.116% [at 46 µM]
CC(=O)CC(C)=O	–	0.0555% [at 95.7 µM]
CCn1c2ccccc2c2cc(N)ccc21	inactive	–
CCC(C)(Oc1ccc(C2(c3ccc(OC(C)(CC)C(=O)O)cc3)CCCCC2)cc1)C(=O)O (stereo not given)	–	0.0252% [at 46 µM]
COc1ccc(Cc2cnc(N)nc2N)cc1OC	–	-0.0818% [at 46 µM]
c1ccc2c(c1)-c1cccc3c1c-2cc1ccccc13	inactive	–
CCN1CCCC1CNC(=O)c1cc(S(=O)(=O)CC)c(N)cc1OC (stereo not given)	–	-0.0175% [at 46 µM]
c1ccc2c(c1)CCCC2C1=NCCN1 (stereo not given)	–	0.0361% [at 46 µM]
